High-throughput results: PubChem, Center for Chemical Genomics, University of Michigan
Dicer inh: inhibitors of Dicer pre-microRNA processing, primary screen, biochemical, cat-ELCCA, chemiluminescence; cat-ELCCA pre-miR-21 Dicer processing; stronger effect = higher value; z-score at 25 µM; 47,000 compounds, 6% hits; in the data active = z-score above about 3, passing the limit was not always enough;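 also: higher signal means more uncleaved substrate so more Dicer inhibition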
Numbers stand for hits; – = inactive. The entries come from a sample that favours hits as a whole.

SMILES	Dicer inh
O=[N+]([O-])c1cc(Cl)ccc1S(=O)(=O)c1ccccc1	–
Clc1ccc(CN2CCN(C3CCCC3)CC2)cc1	–
O=C1CCCc2nc3c(cc21)C(=O)CCC3	4
Cc1ccc2oc3c(c(=O)c2c1)C(c1cccc(O)c1)N(c1ccccn1)C3=O (configuration not stated)	–
CC(Oc1cccc(Cl)c1)n1cncn1 (configuration not stated)	–
COc1ccc(Nc2c3c4c(c(Br)ccc4n(C)c2=O)C(=O)c2ccccc2-3)cc1	–
COc1cccc(CNCCO)c1OCc1ccccc1F	–
Nc1ncnc2nc(SCc3ccc4nsnc4c3)[nH]c12	–
N/C(=N\OC(=O)c1ccc(Cl)cc1)c1cnccn1	–
Clc1cccc(CNCc2ccc3c(c2)OCO3)c1	–
CC(=O)n1ccc(-c2ccc(C#Cc3ccccc3)cc2)n1	–
CC1CCN(Cc2c(O)ccc3c2oc(=O)c2ccccc23)CC1	3.5
Nc1nc(SCC(=O)NCCO)nc2sc3c(c12)CCCC3	–
O=S(=O)(CCc1ccncc1)c1ccc(Cl)cc1	4.35
COc1ccc(OCC(=O)N(Cc2cccs2)C2CCS(=O)(=O)C2)cc1 (configuration not stated)	–
COC(=O)c1c(OC)ccc(N=CNO)c1OC	–
N#Cc1cccc(CS(=O)(=O)c2cccs2)c1	–
Cc1ccc2oc(=O)n(Cc3ccc(F)cc3)c2c1	–
O=C(O)c1ccc(N2C(=O)c3cccnc3C2=O)cc1	4.5
CC(C)(C)NC(=O)Cn1c(=O)oc2ccc(Cl)cc21	–
O=C(CCSc1nnc2ccccn12)Nc1cccc(-c2nc3ccccc3s2)c1	6.1
CCCn1c(NCc2cccs2)nc2ccccc21	3.1
O=C1c2cccc3c(N4CCOCC4)ccc(c23)C(=O)N1c1ccccc1	–
Cc1ccnc(Nc2nc(-c3ccc(O)c(O)c3)cs2)c1	3.86
Cc1ccc2nc(Nc3nc(O)cc(=O)[nH]3)nc(C)c2c1	–
SMILES	Dicer inh
CCNc1nc2c(Cl)cc(Cl)cc2s1	–
Cc1ccc2c(c1)-c1cc(C)nn1C(c1cc(C)ccc1O)N2 (configuration not stated)	–
COc1ccc(C)c2c1C1CCC3(C)C(=O)CCC3C1CC2 (configuration not stated)	–
CCC(CO)NS(=O)(=O)c1cc(-c2nnc3c4ccccc4c(C)nn23)ccc1C (configuration not stated)	–
CC1CN(c2ccc3nnc(-c4ccc(C(F)(F)F)cc4)n3n2)CC(C)O1 (configuration not stated)	–
Cc1ccc(C2CC(c3cccc(C)c3)n3ncnc3N2)cc1 (configuration not stated)	–
COc1ccc(-c2cn3ccccc3n2)cc1	5.79
O=C(NC(=O)c1c(Cl)cccc1Cl)Oc1cc(C(F)(F)F)cc(C(F)(F)F)c1	–
CCOc1ccc(S(=O)(=O)Nc2c(C)n(C)n(-c3ccccc3)c2=O)cc1	–
CCOc1ccc(N2CC(O)=C(c3nc4ccccc4c(=O)[nH]3)C2=N)cc1	–
CCCCCOc1ccc(N2C(=O)C3C4C=CC(CC4)C3C2=O)cc1 (configuration not stated)	–
Cc1cccc(C2Nc3cccc4cccc(c34)N2)c1	3.6
CC(=O)c1ccccc1C(=O)c1ccccc1	–
Cc1c(N)cccc1-c1nc2ccccc2o1	–
O=C1Sc2ccc(S(=O)(=O)Nc3ccc(Br)cc3)c3cccc1c23	3.26
CC(=NCCc1ccc(Cl)cc1)c1ccccc1O	5.2
Clc1ccc(-c2nnc(-c3ccccc3)o2)cc1	–
Nc1c(C(=O)NNC(=S)NCc2ccccc2)sc2nnc(-c3ccccc3)c(-c3ccccc3)c12	–
O=C(NCc1ccc(S(=O)(=O)N2CCN(C3c4ccccc4-c4ccccc43)CC2)s1)c1ccccc1	–
O=C(O)c1nccnc1C(=O)Nc1ccc(Oc2cccc(C(F)(F)F)c2)nc1	–
Cc1cccn2c(=O)c(NC(=O)c3ccccc3)cnc12	–
CCOC(=O)C(Cc1ccccc1)NC(=O)Nc1ccccc1 (configuration not stated)	–
O=C(CN1C(=O)C2CCCCC2C1=O)N1CCN(c2ccc(F)cc2)CC1 (configuration not stated)	6.5
O=C(NNC(=O)c1sccc1OCc1ncc(C(F)(F)F)cc1Cl)Nc1ccccc1	–
CCN1c2cc(NC(C)=O)ccc2C(C)CC1(C)C (configuration not stated)	–
O=C(Cc1ccc(Cl)cc1)c1ccc(O)cc1O	4.1
CCC(=O)OCCNc1ccc2noc3c2c1C(=O)c1ccccc1-3	–
O=C(O)/C(=N/NC(=O)c1ccc(Cl)cc1)c1ccccc1	–
Oc1ccccc1C1=NN2C(C1)c1cc(Cl)ccc1OC2c1cccnc1 (configuration not stated)	–
